Screens from PubChem BioAssay.
DTT redox prof: compounds producing H2O2 with reducing agent – biochemical, NIH compound library profiling, artefact control for MLSCN library redox annotation, primary screen; DTT-dependent redox cycling H2O2, phenol red/HRP absorbance; 100% = 100 µM peroxide control, 0% = buffer; activation, % at 10 µM; hit rate 0.03% among 200,000; AID 878;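 active = activation of at least 50% relative to the plate's high and low controls in the primary single-dose screen; inactive = activation below 50%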;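 also: compound incubated with DTT at 0.8 mM final as the reducing agent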
Furin inhibitor: blocks human furin protease activity; P09958; purified furin, fluorogenic substrate cleavage; inhibition, % at 20 µM or 30 µM; hit rate 0.061% among 220,000; in the data active = inhibition above about 25%
Target sequence (P09958 108-714 limits assumed): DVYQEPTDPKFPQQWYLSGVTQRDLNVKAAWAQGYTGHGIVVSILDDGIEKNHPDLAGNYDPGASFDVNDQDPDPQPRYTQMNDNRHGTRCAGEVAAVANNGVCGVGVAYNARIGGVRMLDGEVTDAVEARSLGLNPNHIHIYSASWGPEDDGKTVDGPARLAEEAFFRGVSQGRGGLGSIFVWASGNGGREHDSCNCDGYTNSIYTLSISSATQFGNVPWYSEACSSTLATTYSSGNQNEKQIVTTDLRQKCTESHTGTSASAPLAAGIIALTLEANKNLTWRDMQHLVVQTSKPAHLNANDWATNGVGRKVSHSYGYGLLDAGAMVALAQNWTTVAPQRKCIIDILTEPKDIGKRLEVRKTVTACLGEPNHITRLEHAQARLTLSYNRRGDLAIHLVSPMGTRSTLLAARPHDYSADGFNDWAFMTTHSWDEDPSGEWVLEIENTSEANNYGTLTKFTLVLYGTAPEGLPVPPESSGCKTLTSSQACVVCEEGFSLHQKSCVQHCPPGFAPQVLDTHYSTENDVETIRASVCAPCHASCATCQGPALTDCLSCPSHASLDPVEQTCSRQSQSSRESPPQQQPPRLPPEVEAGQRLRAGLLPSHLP
FAS TE block: FAS thioesterase (human) inhibition; inhibition, % at 15 µM; hit rate 0.67% among 360,000; recombinant FAS-TE, OMFH fluorogenic substrate, fluorescence endpoint; AID 602261; P49327;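 active = compounds whose normalised, plate-corrected inhibition of enzyme fluorescence in the single-dose primary screen is 50% or more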;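 also: 0% = DMSO with enzyme and 100% = substrate without enzyme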
p97 ATPase inh: human p97 ATPase inhibition; hit rate 0.42% among 220,000; recombinant p97 ATPase, Kinase-Glo ATP luminescence, 3 h; inhibition, % at 8 µM; P55072; AID 1481; in the data active = inhibition above about 15%;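 also: 0% = DMSO vehicle and 100% = wells lacking enzyme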
UBC9 SUMO inh: SUMOylation inhibition. P63279. HTRF SUMOylation assay, SAE1/SAE2 + UBC9, in vitro. inhibition, % at 35 µM. hit rate 0.36% among 290,000; in the data active = inhibition above about 50%, passing the limit was not always enough
PKD1 kinase inh: PKD1 (human) kinase inhibition | Q15139 | inhibition, % (no concentration beside the values) | PKD1 kinase fluorescence polarization assay | hit rate 0.056% among 200,000; in the data active = inhibition above about 50%
FAS-TE conf: FAS thioesterase (human) inhibition, confirmation; recombinant FAS-TE, OMFH fluorogenic substrate, fluorescence; AID 624325; shares compounds with FAS TE block; inhibition, % at 15 µM; hit rate 45% among 2,300;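 active = compounds inhibiting the enzyme by at least 50% at 15 µM in any one of the replicates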;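 also: 0% = enzyme with DMSO only and 100% = wells lacking enzyme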
* marks the source's active call; other numbers are inactive results; . = no result shown. This is a sample that favours compounds with a hit; in the whole collection about 1.2% have one here.

SMILES	DTT redox prof	Furin inhibitor	FAS TE block	p97 ATPase inh	UBC9 SUMO inh	PKD1 kinase inh	FAS-TE conf
O=C(NCCCc1ccccc1)c1ccccc1	1	-10	-9	-4	9	-2	.
O=C1OCCN1C(=O)[C@H]1[C@H](c2ccc(F)cc2)C(c2cccc(Cl)c2)=NN1c1ccc(Br)cc1	.	.	73*	.	.	.	21
CN(CCc1ccccc1)C(=O)c1ccc(NC(=O)Cc2ccc(NC(=O)C3CCN(S(=O)(=O)c4cccc([N+](=O)[O-])c4)CC3)cc2)cc1	.	.	62*	.	.	.	11
CNc1ccc(Br)cc(C(=O)/C=C/c2ccc(OC)cc2)c1=O	0	-5	-5	5	26	-2	.
CCOc1ccccc1NC(=O)COC(=O)COc1cccc2c1OC(C)(C)C2	.	.	-5	.	.	.	.
COc1ccc(CNc2ncnc3c2[nH]c2cc(OC)c(OC)cc23)cc1	.	-1	6	10	23	.	.
COc1cc2c(-c3ccc4cc[nH]c4c3)c(-c3ccc(C#N)cc3)oc(=O)c2cc1OC	.	.	67*	.	.	.	11
O=C(COC(=O)c1cc(-c2cccc3ccccc23)nc2ccccc12)NC1CCS(=O)(=O)C1 (configuration not stated)	0	-9	-2	1	15	-4	.
O=C(COc1ncnc2cc([N+](=O)[O-])ccc12)N(CCc1ccccc1)Cc1ccccc1	0	-14	62*	1	-2	-9	52*
COCc1c(Br)c(C)nc(OCC(=O)N/N=C/c2cc(C)n(-c3ccc([N+](=O)[O-])cc3)c2C)c1C#N	0	-3	62*	10	18	-13	-3
Cc1cc(/C=N/n2c(COc3ccccc3)nc3ccccc3c2=O)c(O)c([N+](=O)[O-])c1	1	-22	60*	4	93*	-5	9
Cc1ccc(NS(=O)(=O)c2cc(NC(=O)C(C)Oc3ccccc3)ccc2C)c(C)c1 (configuration not stated)	0	-12	26	4	-24	1	.
COC(=O)C1CCN(S(=O)(=O)CCNC(=O)c2ccccc2)CC1	.	.	-6	.	.	.	.
COc1ccc(Cl)cc1-c1cc(C(=O)NCc2ccc(C(F)(F)F)cc2)[nH]n1	.	.	56*	.	.	.	55*
CCN(CC)C(=O)C1CCCN(c2ccc([N+](=O)[O-])cc2/C=N/NC(=O)c2ccc([N+](=O)[O-])cc2)C1 (configuration not stated)	-5	-4	44	1	14	-6	.
C=CCn1c(=S)[nH]c2cc(C(=O)N3CCN(c4ccccc4OC)CC3)ccc2c1=O	.	.	54*	.	.	.	58*
N#Cc1cccc(NC(=O)Cn2cnc(S(=O)(=O)N3CCCCC3)c2)c1	.	.	-7	.	13	.	.
CC(C)(C)c1ccc(CSc2ccc(S(=O)(=O)N3CCOCC3)cn2)cc1	.	.	82*	.	.	.	74*
O=C(Nc1ccccc1N1CCCC1)C1CCCO1 (configuration not stated)	.	.	-3	.	.	.	.
COc1cccc(-c2cnc3c(NC=O)cc(-c4ccccc4)cn23)c1	.	.	20	.	.	.	.
Cc1ccc(NC(=O)c2ccc(N/N=C/c3cccc(O)c3)c([N+](=O)[O-])c2)cc1	4	-8	0	3	29	5	.
CCCN(CC(=O)Nc1cc(Cl)cc(Cl)c1)CC(=O)Nc1ccc(F)c(F)c1F	0	-24	51*	-5	-30	-8	34
Cc1ccc(-n2[nH]c(C)c(/C=N/Nc3ccc([N+](=O)[O-])cc3[N+](=O)[O-])c2=O)cc1C	2	-1	55*	-20	1	7	41*
COC(=O)N1C(=O)[C@](CC(C)C)(c2ccccc2)N1C(=O)OC	.	.	85*	.	7	.	88*
COc1ccc([N+](=O)[O-])cc1NC(=O)C(C)NNC(=O)c1cccc([N+](=O)[O-])c1 (configuration not stated)	.	.	56*	.	.	.	53*
SMILES	DTT redox prof	Furin inhibitor	FAS TE block	p97 ATPase inh	UBC9 SUMO inh	PKD1 kinase inh	FAS-TE conf
COc1cc(OC)c(N(C)S(=O)(=O)c2cccc(C(=O)Nc3nccs3)c2)cc1Cl	.	.	66*	.	.	.	14
O=C(CCNc1ccc(F)cc1)c1cccc([N+](=O)[O-])c1	3	-11	32	2	-7	-8	.
Cc1cc([N+](=O)[O-])nn1CC(=O)N/N=C/c1ccccc1Br	.	-6	63*	-1	17	.	68*
Cc1cccc(NS(=O)(=O)c2ccc3[nH]c(=O)cc(C(=O)OC(C)C(=O)Nc4ccc([N+](=O)[O-])cc4)c3c2)c1 (configuration not stated)	-2	-9	87*	12	7	3	93*
COC(=O)CNC(=O)CSc1nnc(-c2ccc(OC)cc2)n1CC(C)C	0	-21	-4	0	6	4	.
CCOC(=O)c1c(C)[nH]c(C)c1S(=O)(=O)NC(C)Cc1ccco1 (configuration not stated)	.	.	-5	.	-6	.	.
O=C(COc1ccc([N+](=O)[O-])cc1)N1CCc2ccccc2C1	.	.	70*	.	16	.	83*
O=C(COC(=O)c1cc(F)c(F)cc1Cl)NC1CCCCCC1	.	.	56*	.	.	.	68*
Cc1cc(C(=O)COC(=O)c2ccc(N)c([N+](=O)[O-])c2)c(C)n1-c1ccc2c(c1)OCO2	1	-9	63*	5	1	-9	6
COc1ccc(Cc2c(-c3cccc(Cl)c3)nc3ccc(C)cn23)c(C)c1	.	.	3	.	.	.	.
O=C(N/C(=C/c1ccccc1)C(=O)N1CCOCC1)c1ccc([N+](=O)[O-])cc1	1	-10	53*	-1	4	-7	47*
CC1CCN(C(=O)c2[nH]cnc2C(=O)Nc2ccc(Cl)cc2)CC1	.	.	54*	.	.	.	49
Cc1cc(C(=O)COC(=O)c2ccc(N)c([N+](=O)[O-])c2)c(C)n1Cc1ccc2c(c1)OCO2	.	-21	35	5	20	.	.
COc1cccc(Nc2nc(-c3cccs3)nc3ccccc23)c1	0	6	51*	13	30	23	34
O=C(NNc1ccc([N+](=O)[O-])cc1)C12CC3CC(CC(C3)C1)C2	1	7	52*	3	13	-10	45
Cc1ccc2nc(/N=C(\N)NC(=O)N3c4ccccc4Sc4ccccc43)nc(C)c2c1	0	-23	55*	3	-26	1	-5
COc1ccc(C2=NC(c3ccccc3)CO2)cc1 (configuration not stated)	1	-8	.	5	-7	-14	.
